Screens as filed in PubChem BioAssay.
FEN1 inh: blocks human flap endonuclease 1; Recombinant FEN1 flap cleavage, fluorescence, 15 min; Potency, µM (series often up to 114 µM), for inactives: at the top dose activity change, negative = inhibition, actives largely listed as inhibitors; hit rate 0.35% among 390,000; AID 588795; further: on the % scale 0 is the no-effect control and ±100 the full control effect; nearly all actives have a fitted effect of over 65% in size
Target sequence (P39748 whole entry, looked up): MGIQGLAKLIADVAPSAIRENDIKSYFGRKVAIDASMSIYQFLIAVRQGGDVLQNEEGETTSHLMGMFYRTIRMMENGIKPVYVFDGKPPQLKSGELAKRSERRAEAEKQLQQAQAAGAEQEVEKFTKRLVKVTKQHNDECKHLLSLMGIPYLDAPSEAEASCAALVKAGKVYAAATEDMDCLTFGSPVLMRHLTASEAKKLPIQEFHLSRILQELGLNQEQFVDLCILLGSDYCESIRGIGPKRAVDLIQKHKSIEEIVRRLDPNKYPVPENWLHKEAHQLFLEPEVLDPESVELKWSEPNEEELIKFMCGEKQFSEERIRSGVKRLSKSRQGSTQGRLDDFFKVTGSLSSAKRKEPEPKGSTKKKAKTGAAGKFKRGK
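Quantitative HTS format: each compound was titrated, incubated with 10 nM nuclease for 15 min at room temperature, then challenged with flap substrate at 50 nM final. Signal change over 15 min gave concentration–effect curves.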
Pol eta inh: blocks human DNA polymerase eta activity | Q9Y253 | recombinant Pol eta, fluorescent DNA replication assay | Potency, µM (top dose mostly 114 µM), for the others: top-dose activity change, negative = inhibition, usual class: inhibitors | hit rate 1.2% among 390,000 | AID 588591; further: on the % scale 0 is the no-effect control and ±100 the full control effect
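Pol eta (10 nM) was preincubated with compounds for 15 min at room temperature, after which fluorescent replication substrate (50 nM final) was added to start the reaction. Fluorescence was read kinetically at 0 and 10 min.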
TDP1 inh: inhibitors of human tyrosyl-DNA phosphodiesterase TDP1 | Potency, µM (top dose mostly 130 µM), without a hit: at the top dose activity change, negative = inhibition, hits mostly inhibitors | hit rate 0.28% among 350,000 | recombinant TDP1, AlphaScreen DNA substrate cleavage | AID 485290; further: on the % scale 0 is the no-effect control and ±100 the full control effect; nearly all actives have a fitted effect of over 40% in size
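Compounds were preincubated with Tdp1 (1 nM final) for 15 min at room temperature before substrate (15 nM final) started a 5 min reaction; beads (10 ug/ml final) were then added for 10 min before AlphaScreen detection.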
Pol iota inh: inhibitors of human DNA polymerase iota | Q9UNA4 | hit rate 1% among 390,000 | AID 588590 | Potency, µM (titrated, usually from 115 µM), inactives show at the highest dose activity, negative = inhibition, most hits filed as inhibitors | Pol iota fluorescent replication assay, 10 min
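Pol iota at 10 nM preincubated 15 min with compounds at room temperature; reaction started with fluorescent substrate, 50 nM final. Fluorescence read kinetically at 0 and 10 min; buffer-only wells as negative control.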
Pol beta inh: DNA polymerase beta (human) inhibition | P06746 | Potency, µM (series often up to 114 µM), inactives show at the highest dose activity change, negative = inhibition, actives largely listed as inhibitors | hit rate 1.3% among 340,000 | Pol beta primer extension/strand displacement, fluorescence kinetic; further: on the % scale 0 is the no-effect control and ±100 the full control effect
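Preincubation: enzyme (10 nM) with compound, 15 min, RT. Reaction: substrate added to 50 nM final. Reads: 0 and 10 min. Analysis: normalized, Hill fit.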
Pol kappa inh: blocks human DNA polymerase kappa activity | Q9UBT6 | purified Pol kappa, fluorescent DNA synthesis assay, 10 min | Potency, µM (top dose mostly 107 µM), without a hit: top-dose activity, negative = inhibition, actives largely listed as inhibitors | hit rate 0.53% among 400,000; further: on the % scale 0 is the no-effect control and ±100 the full control effect
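Pol kappa 10 nM + cpd, 15 min RT; start w/ substrate 50 nM final; fluorescence kinetic read, 0 and 10 min. Neg ctrl: buffer, no enzyme.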
An asterisk follows results filed as active; ? = inconclusive; · = no result shown; ! = a repeat was not active; [ ] = remark or other dose. Only some compounds are listed: those with a hit (about 2.4% of all), similar ones and a draw of the others. The call rests on the fitted dose curve; in most records, active means well fitted curve in the direction sought with a large enough effect; inconclusive means small, poorly fitted or top-dose-only effect, or another doubt; inactive means no such curve, though single readings can be large; an effect the other way counts as inactive or inconclusive. Potency means the concentration at half of the fitted maximal effect.

SMILES	FEN1 inh	Pol eta inh	TDP1 inh	Pol iota inh	Pol beta inh	Pol kappa inh
Cc1ccc(C(=O)Nc2ccccc2C(=O)NCc2ccco2)cc1S(=O)(=O)N1CCCCC1	-13.7%	-12.4%	0.0%	-0.7%	-28.7%	-10.5%
CC(=O)Nc1ccc(NC(=O)CC2Sc3ccccc3NC2=O)cc1 (stereo unspecified)	16.9%	-3.3%	·	-2.4%	8.3%	7.9%
COCCNC(=O)C1CC(c2ccc(F)cc2)=NO1 (stereo unspecified)	1.0%	2.8%	4.0%	-2.4%	-5.7%	-3.8%
COc1ccc(NS(=O)(=O)c2ccc3c(c2)n(C)c(=O)c(=O)n3C)cc1Cl	-5.3%	-8.5%	0.0%	6.2%	32.8%	-4.2%
Cc1ccc(C)c2c1CCC(=Cc1ccccc1[N+](=O)[O-])C2=O	·	-6.5%	·	·	·	·
COc1ccc(NC(=O)c2cc(=O)c3cc(C)cc(C)c3o2)cc1	1.9%	-17.8%	4.9%	27.1%	2.0%	5.1%
O=C(O)c1ccccc1-c1c2cc(Br)c(=O)c(Br)c-2oc2c(Br)c(O)c(Br)cc12	·	·	-13.4%	·	·	10µM*
S=C([S-])NCCNC(=S)[S-].[Zn+2]	·	·	14.1µM*	·	·	·
Cc1ccc(-c2nc3ccc(C(=O)O)cc3nc2-c2ccc(C)cc2)cc1	-5.3%	-0.2%	3.8%	5.0%	13.7%	-17.6%
COc1cc(OC)c(/C=C/c2ccccn2)c(OC)c1	13.9%	·	·	29.9%	·	-3.9%
Cc1ccccc1C(=O)N1CCc2cc(-c3nc(NC(=O)Cc4ccc5c(c4)OCO5)sc3C)ccc21	8.5%	1.0%	0.0%	3.6%	0.251µM*	-15.7%
O=C(Nc1ccc2[nH]c(=S)sc2c1)Nc1ccccc1F	-18.9%	79.4µM*	11.4%	?	-0.7%	7.8%
COc1ccc(CCNC(=O)c2cc(Nc3cc(C)cc(C)c3)nc3ccccc23)cc1OC	?	-21.2%	0.0%	-11.2%	9.7%	-8.4%
Cc1cn2c(=O)cc(COc3ccccc3NC(=O)c3ccco3)nc2s1	-1.4%	-1.5%	1.3%	?	32.6%	-7.4%
C=CCOc1c(Cl)cc(CNc2ccc(N(C)C)cc2)cc1OC	-15.1%	-6.2%	3.2%	8.91µM*	-24.1%	-20.3%
O=c1[nH]c(=O)c2nc(-c3ccc(Cl)cc3)cnc2[nH]1	-3.3%	12.2%	3.7%	30.6%	2.2%	-5.3%
C=CCOc1cccc(C2C(C(=O)c3ccco3)=C(O)C(=O)N2Cc2ccncc2)c1 (stereo unspecified)	-4.3%	3.7%	-2.2%	8.5%	3.2%	-4.5%
Cc1ccc(C)c(N/C(N)=N/c2nc(C)cc(C)n2)c1	50.1µM*	-10.8%	4.1%	21.9%	42.3%	2.9%
Cc1ccc(-c2nnn3c2nc(NCCc2ccccc2)c2ccccc23)cc1	19.4%	-16.8%	-1.3%	40.4%	1.0%	-0.6%
Cc1cc(C)c(C#N)c(SCC(=O)c2cccs2)n1	-8.2%	-14.7%	50.1µM*	-16.9%	0.7%	-10.2%
O=C(COC(=O)c1cc(-c2ccc(Cl)s2)nc2ccccc12)NCc1ccco1	3.4%	20µM*	2.3%	?	1.4%	-10.1%
CC(=O)NC1C(=O)N(CCN2CCOCC2)c2ccc(C)cc21 (stereo unspecified)	?	25.1µM*	·	-14.5%	?	-10.5%
O=C(c1cncc(Br)c1)N1CCCc2ccccc21	7.2%	3.1%	3.3%	39.4%	-0.2%	-5.5%
O=C(Nc1nc2ccc(S(=O)(=O)N3CCCC3)cc2s1)c1ccc(F)cc1	-4.4%	-0.4%	2.7%	-22.2%	3.9%	-22.8%
CC(=O)Nc1nonc1-c1nnc(SCC(=O)Nc2ccc(F)cc2F)n1-c1ccccc1	12.8%	-5.9%	3.6%	16.6%	3.9%	-4.3%
SMILES	FEN1 inh	Pol eta inh	TDP1 inh	Pol iota inh	Pol beta inh	Pol kappa inh
O=C1C=CC(=O)c2c(O)c(Cl)c(Cl)c(O)c21	·	·	-2.7%	·	·	7.08µM*
CCC(=O)Oc1ccc(/C=C(\C#N)c2nc3ccccc3[nH]2)cc1OC	-21.2%	·	-6.6%[12.3 µM]	64.4%	1.2%	-18.1%
CC(=O)N1CCc2cc(Br)cc(S(=O)(=O)N3CCC(C(=O)Nc4cccc(C)c4C)CC3)c21	18.6%	-15.9%	5.5%	?	44.7µM*	-23.2%
CC(C)N(C)C1=CC(=O)C(N(C)C(C)C)=CC1=O	3.4%	7.5%	·	44.7µM*	·	?
CN(Cc1ccco1)c1ccnc(-c2cccnc2)n1	·	·	·	·	·	25.1µM*
COC(=O)COc1ccc2c(c1)O/C(=C\c1ccco1)C2=O	1.8%	?	·	?	31.6µM*	-26.2%
O=c1c2cccc3c2c(nn1CN1CCOCC1)-c1ccccc1-3	?	7.4%	9.2%	-1.7%	12.4%	-10.6%
CC(=O)Nc1cc(NC(C)=O)cc(C(=O)OCC(=O)N(c2ccccc2)C2CCS(=O)(=O)C2)c1 (stereo unspecified)	0.1%	?	44.7µM*	?	·	-18.1%
O=C(O)C1CC(c2ccc(F)cc2)=NO1 (stereo unspecified)	-1.7%	-1.7%	2.2%	-3.3%	7.94µM*	-10.5%
Cc1ccc(C(=O)NCc2ccco2)cc1S(=O)(=O)N1CCCCC1	-7.5%	?	-3.9%	?	39.8µM*	?
CS(=O)(=O)N1CCC[C@@]2(CCN(C(=O)Nc3cccc(F)c3)C2)C1	·	·	·	·	·	-7.5%[60.1 µM]
COc1ccccc1/C=C/C=N/n1c(-c2ccccc2)n[nH]c1=S	-1.2%	-3.0%	8.2%	6.1%	-18.6%	-18.6%
Cc1cc(C)c(C#N)c(SCC(=O)c2ccccc2)n1	0.5%	-12.4%	-6.0%	10.3%	16.4%	2.9%[60.1 µM]
N[C@H](COP(=O)(O)O)C(=O)O	·	·	-8.5%	·	·	4.2%[19.4 µM]
CCCCCCCCCC[n+]1cccc2cc(Br)ccc21	2.7%	·	·	-5.7%	·	-36.3%
CCc1ccc(NC(=O)CN2C(C(=O)OC)=C(c3ccccc3)c3ccccc3S2(=O)=O)cc1	-23.1%	-7.6%	3.6%	0.3%	10.6%	-2.7%
COc1ccc(CNC(=O)C[C@H]2C[C@H](C(=O)N3CCCCC3)[C@@]3(C)c4[nH]c5cc(-c6ccco6)ccc5c4CCN3C2=O)cc1OC	?	-15.5%	4.0%[56.1 µM]	39.8µM*	·	?
CCCSc1nc2sc3c(c2c(=O)[nH]1)CCN(Cc1ccccc1)C3	7.3%	?	5.1%	11.5%	39.8µM*	-15.4%
O=C(Nc1ccccc1)Nc1nc(Nc2cc(F)cc(F)c2)nc(NC2CCCC2)n1	·	·	0.8%	·	·	·
CC(=O)c1ccc(NC(=O)c2ccc3snnc3c2)cc1	-9.0%	?	·	?	25.1µM*	-14.0%
COc1ccc(C(=O)NCCN(C)C)c2nc3ccccc3cc12	14.1µM*	?	·	79.4µM*	·	?
O=Cc1ccccc1C=O	·	·	·	·	·	23.8µM*
CN(C)C1C(=O)C(C(N)=O)C(=O)C2(O)C(=O)C3C(=O)c4c(O)ccc(Cl)c4C(O)C3CC12 (stereo unspecified)	·	·	·	·	·	35.5µM*
